Where “and” joins values, the source holds several entries; their conditions need not be identical. Identical values can stand only once. In all, about 330,000 compounds went through this assay and about 1,500 (0.45%) were called active. The full list was thinned out, with actives kept by preference. Values without a mark were called inactive. No stated cut-off is given here; in the data, active means inhibition above about 45% (passing the limit was not always enough); inconclusive means no clear call, values can overlap the other calls.

The assay deals with Ubiquitin-conjugating enzyme E2 N (Homo sapiens) (UniProt P61088). The assay can be described thus: blockers of UBC13 ubiquitin chain synthesis – biochemical, TR-FRET, uHTS, primary screen (AID 485273). As to conditions: UBC13 polyubiquitin chain formation, at 20 µM, hits give high values.
Chain of Ubiquitin-conjugating enzyme E2 N (Homo sapiens) (P61088 whole entry, looked up): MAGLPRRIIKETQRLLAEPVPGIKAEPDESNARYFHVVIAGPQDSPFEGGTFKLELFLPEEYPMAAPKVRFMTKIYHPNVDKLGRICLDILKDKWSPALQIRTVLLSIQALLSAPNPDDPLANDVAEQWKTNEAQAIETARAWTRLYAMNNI
Turning to `O=C(NNC(=O)c1cc(-c2ccccc2Cl)nc2ccccc12)c1csc(N2CCOCC2)n1`, the inhibition (commonly the relative decrease from the control value, in per cent) was 1.5%.

As to `COc1ccc(S(=O)(=O)N2CCN(CC(=O)NCC3(N4CCOCC4)CCCCC3)CC2)cc1`, the inhibition is -8.4%.

For the compound `CCn1c(CNC(=O)c2cc(OC)c(OC)c(OC)c2)cc2cc(C)ccc21`, the inhibition is 5.6%.

Regarding `O=c1cc(CO)oc(C(Nc2cccc([N+](=O)[O-])c2)c2ccccn2)c1O` (stereo not drawn), the inhibition was 94.8% (active).

`O=C(CCNS(=O)(=O)c1ccc(Br)cc1)NCC1CCCO1` (stereo not drawn): the inhibition was 1.5%.

For the compound `O=C(CSc1ccc2nnc(-c3ccccc3)n2n1)N1CCCc2ccccc21`, the inhibition is 8.9%.

As for `CCOC(=O)N1CCN(C(=O)Cc2ccc(-n3c(=S)[nH]c4ccccc4c3=O)cc2)CC1`, the inhibition was 46.3% (active).

`NC[C@H](Cc1ccccc1)NCCc1cc(C(F)(F)F)cc(C(F)(F)F)c1`: the inhibition is 65.5% (active).

With `COc1ccc(C(C(=O)NC2CCCCC2)N(C(=O)c2snc(C(N)=O)c2N)c2ccccc2OC)cc1` (stereo not drawn), the inhibition was 8.5%.

Regarding `C#CCOCCOCCOCCNc1nc(N2CCN(C(=O)C([C@@H](C)O)n3cc([C@@H](N)CCCCN)nn3)CC2)nc(N2CCN(C(=O)[C@H](CCCCN)n3cc(CN)nn3)CC2)n1` (stereo partly drawn), the inhibition is 107% (active).

As for `CN(C)C(=O)c1ccc2c(c1)C1C3CCC(C3)C1C(c1ccccc1)N2` (stereo not drawn), the inhibition is -13.6%.

Regarding `COCCn1c(SCC(=O)Nc2ccccc2F)nc2c(c1=O)SCC2`, the inhibition is -6.9%.

On to `CCOC(=O)C1=C(c2ccccc2)O/C(=C(/C(=O)OC)C(F)(F)F)S1`, for which the inhibition is 46.8% (active).

Consider `O=C(c1ccccc1)N1CCN(C(=O)c2cc3nc(-c4ccccc4)cc(C(F)(F)F)n3n2)CC1`, for which the inhibition was 2.2%.

`O=C(O)CCn1c(SCc2cc(=O)n3ccccc3n2)nc2ccsc2c1=O`: the inhibition is -6.3%.

For `Cc1ccccc1C(=O)O`, the inhibition is -9%.

Consider `O=C(CCCCCN1C(=O)c2cccc3cccc(c23)C1=O)NCc1ccco1`, for which the inhibition was 57.4% (active).

Consider `COc1ccc(C(CNC(=O)c2ccc(NS(=O)(=O)c3ccc(F)c(C)c3)cc2)N(C)C)cc1` (stereo not drawn), for which the inhibition was 40.3%.

As to `CCCCCCCC1(C)NC(=O)N(CC(=O)Nc2cc(C)on2)C1=O` (stereo not drawn), the inhibition was 3.7%.

Regarding `CCn1c(SCC(=O)Nc2cc(C)c(Cl)cc2OC)nnc1-c1ccco1`, the inhibition was 4.1%.

As to `Cc1cccc(C(=O)OC(C)CN2CCN(C)CC2)c1` (stereo not drawn), the inhibition was 9.9%.

Turning to `O=C(Nn1cnnc1)c1cc(Cl)ccc1Cl`, the inhibition is -7.5%.

With `C#CCOCCOCCOCCNc1nc(N2CCN(C(=O)[C@H](CCC(=O)O)n3cc(C(N)CO)nn3)CC2)nc(N2CCN(C(=O)[C@H](Cc3ccc(O)cc3)n3cc(C(N)[C@H](C)CC)nn3)CC2)n1` (stereo partly drawn), the inhibition was -1.7%.

On to `CC(=O)c1cccc(NC(=O)C2CCCN2S(=O)(=O)c2cccc3nsnc23)c1` (stereo not drawn), for which the inhibition is -4.7%.

Consider `Cn1cc(S(=O)(=O)Nc2ccc(Cl)cc2Cl)c(=O)n(C)c1=O`, for which the inhibition is -9.5%.

As to `O=C(COC(=O)Cn1cnc2ccccc2c1=O)NCC12CC3CC(CC(C3)C1)C2`, the inhibition is 17.4%.

For `CCOc1ccccc1N1CN(Cc2ccccc2)CNC1=S`, the inhibition was -1.7%.

`CCN(CC)C(=O)CC(c1ccc2c(c1)OCO2)c1c(OC)cc(OC)c2c(-c3ccccc3)cc(=O)oc12` (stereo not drawn): the inhibition was 8.8%.

With `COc1ccc(N(C(=O)c2snc(C(N)=O)c2N)C(C(=O)NC2CCCC2)c2ccc(C)o2)c(OC)c1` (stereo not drawn), the inhibition is 12.9%.

`CCN(CC(=O)NCc1cccs1)C(=O)c1cccc(S(=O)(=O)Nc2ccccc2OC)c1`: the inhibition is 49.7% (active).

Consider `COc1ccc(C(=O)N(C)CC(O)c2ccccc2)cc1OC1CCN(C(C)=O)CC1` (stereo not drawn), for which the inhibition was -0.4%.

As for `Cc1cccc(-c2nc3ccc(C(=O)NCCN4CCN(C)CC4)cc3nc2-c2cccc(C)c2)c1`, the inhibition was 57.2% (active).

Turning to `Cc1c(Cl)cnc(NC(=O)COC(=O)C2CCCC2)c1Cl`, the inhibition was 3.7%.

With `CC(=O)NC(=S)NNC(=O)c1ccc(Br)cc1`, the inhibition was 79.4% (active).

With `CCOc1ccc(C(C(=O)NC2CCCC2)N(C(=O)c2snc(C(N)=O)c2N)C2CCCC2)cc1` (stereo not drawn), the inhibition is 5.2%.

On to `O=C(COc1ccc2ccc(=O)oc2c1)NCC(O)c1ccccc1` (stereo not drawn), for which the inhibition is 4.2%.

With `CC(NCc1nc2ccccc2n1C)C12CC3CC(CC(C3)C1)C2` (stereo not drawn), the inhibition is 22.8%.

Regarding `Cc1cccc(C)c1OCC(O)CN1CCCCC1` (stereo not drawn), the inhibition was 11.2%.

Turning to `O=C(NCc1csc(-c2cccs2)n1)C1CC1`, the inhibition is -1.3%.

Regarding `Cc1ccc2c(c1)N(CC(=O)N1CCC(O)CC1)C(=O)CO2`, the inhibition is -0.3%.

With `CN(CCc1ccccn1)C(=O)c1ccc(OC2CCN(Cc3ccccn3)CC2)cc1`, the inhibition was 1.2%.

As to `COc1cc2c(cc1OC)CN(C(C)C(=O)Nc1cccc(S(=O)(=O)N3CCOCC3)c1)CC2` (stereo not drawn), the inhibition is -1.1%.

As to `O=C(O)/C(=C/c1cccnc1)NC(=O)c1ccccc1`, the inhibition was 7.7%.

On to `COc1ccc(CNC(=O)C2CCN(S(=O)(=O)c3ccc(SC)cc3)CC2)cc1`, for which the inhibition is 6.2%.

Turning to `C#CCOCCOCCOCCNc1nc(N2CCN(C(=O)[C@H](CCCCN)n3cc([C@@H](N)C(C)CC)nn3)CC2)nc(N2CCN(C(=O)[C@H](Cc3ccc(O)cc3)n3cc([C@@H](N)C(C)CC)nn3)CC2)n1` (stereo partly drawn), the inhibition was 95.9% (active).

`O=C(CCC(=O)c1ccccc1)NCc1cccc(C(F)(F)F)c1`: the inhibition was -0.5%.

Regarding `Cc1cc([N+](=O)[O-])c(NC2CCCCC2)c([N+](=O)[O-])c1`, the inhibition was -28.1%.

Regarding `Cc1ccccc1CN1C(=O)c2ccccc2Sc2ccc(C(=O)NCCCN3CCOCC3)cc21`, the inhibition is 15.4%.

`CCn1ncc(CNC(=O)C2(C)CC2(Br)Br)c1C` (stereo not drawn): the inhibition was -4.3%.

Take `COc1ccc(OC)c(-c2csc(NC(=O)C3=NNC(=O)CC3)n2)c1`: the inhibition was -3.9%.

As for `CCN(CC)CCN(C(=O)c1cccc([N+](=O)[O-])c1)c1nc2ccc(OC)cc2s1`, the inhibition was -0.4%.

As to `CC(C)OCCCNC(=O)CN1C(=O)/C(=C/c2ccccc2F)Oc2ccccc21`, the inhibition is 1%.

Regarding `O=C(Cn1c[n+](CC(=O)c2ccc([N+](=O)[O-])cc2)cn1)c1ccc([N+](=O)[O-])cc1`, the inhibition was -18.4% and -8%.

Consider `CC(Oc1ccccc1)C(=O)Nc1oc(-c2ccco2)c(-c2ccco2)c1C#N` (stereo not drawn), for which the inhibition was -15.8%.

For `O=C(c1ccc(F)cc1)N1CCC(C(=O)N2CCN(S(=O)(=O)c3ccccc3Br)CC2)CC1`, the inhibition was 13.6%.

For `CC(=O)NC(Cc1ccc(F)c(F)c1)C(=O)NC1CCN(c2nnnn2-c2ccccc2)CC1` (stereo not drawn), the inhibition was -5.3%.

`CCN1C(=NCC(C)C)N[C@@H](CCc2ccccc2)[C@H](C(=O)NCC(C)C)[C@H]1C`: the inhibition is 15.8%.

With `Cc1cc(C)c(SCCc2ccncc2)c(C)c1`, the inhibition was 5.6%.

Regarding `CCn1c(SCC(=O)NCC2CCCO2)nc2ccccc21` (stereo not drawn), the inhibition is 5.4%.

Turning to `O=C(CCl)NNc1nc(-c2ccccc2)c2cc(Cl)ccc2n1`, the inhibition is -10.6%.

Regarding `CCc1ccc2nc(N(CCCN(C)C)C(=O)c3ccc4c(c3)OCCO4)sc2c1`, the inhibition is 21.3%.

Take `CCCCN(C)CCCNC(=O)c1cc(-c2cccs2)nc2ccccc12`: the inhibition is 48.3% (active).

For the compound `CC(C)Nc1ccc(-n2nc3ccccc3[n+]2[O-])cc1`, the inhibition is 0.3%.

For `COc1cccc(CNS(=O)(=O)c2cc3c(cc2C)n(C)c(=O)c(=O)n3C)c1`, the inhibition is 20%.

On to `CNc1nccc(-c2ccc(Cl)cc2)c1C#N`, for which the inhibition was 9.5%.

`Cc1ccc(N(C(=O)c2snc(C(N)=O)c2N)C(C(=O)NCC2CCCO2)c2c[nH]c3ccccc23)cc1` (stereo not drawn): the inhibition is 75% (active).

`CC1CCCN(C(C(=O)Nc2ccc(C(C)C)cc2)c2ccc3c(c2)OCO3)C1` (stereo not drawn): the inhibition is 9%.

Turning to `CC1(C)CC(=O)c2sc(N)nc2C1`, the inhibition was -5.4%.

Consider `Cc1ccc(Oc2cc(NC(=O)CCCn3nc(C)c([N+](=O)[O-])c3C)cc([N+](=O)[O-])c2)cc1`, for which the inhibition was -3.8%.

With `CC[C@@H](C)[C@@H]1CN([C@@H](C)CN2CCC[C@H]2CN2C(N)=NC[C@H]2C(C)C)C(=N)N1CCc1ccc(Cl)c(Cl)c1`, the inhibition is 50.1% (active).

On to `C#CCOCCOCCOCCNc1nc(N2CCN(C(=O)C([C@@H](C)CC)n3cc(C(N)COC(=O)C(F)(F)F)nn3)CC2)nc(N2CCN(C(=O)[C@H](Cc3ccc(O)cc3)n3cc(C(N)[C@H](C)CC)nn3)CC2)n1` (stereo partly drawn), for which the inhibition is 37.1%.

Consider `Cc1ccc2c(c1)C(c1ccccc1)N(C(=O)c1ccc(S(=O)(=O)N3CCOCC3)cc1)CC(=O)N2` (stereo not drawn), for which the inhibition is 0.9%.

With `O=C1CC(Cc2ccc(Cl)cc2)C(=O)N1c1cc(Cl)ccn1` (stereo not drawn), the inhibition was 0%.

Take `COc1ccc(/C=N\NC(=O)c2sc(N)nc2C)cc1OC`: the inhibition is 102% (active).

In the case of `NC(=O)NC(CC(=O)NNC(=O)c1ccccn1)c1ccc(Cl)cc1` (stereo not drawn), the inhibition was 93.2% (active).

On to `CCC(C(=O)NC1CCCC1)N(C(=O)c1snc(C(N)=O)c1N)c1ccc2c(c1)OCCO2` (stereo not drawn), for which the inhibition was 86.7% (active).

Regarding `CCSCc1nc(N)nc(NCCc2ccccc2)n1`, the inhibition was 8.1%.

`COc1ccc(NC(=O)c2sc3nc(C)nc(N4CCN(c5ccccn5)CC4)c3c2C)c(OC)c1`: the inhibition was 5.6%.

The record behind these values is PubChem BioAssay AID485273 (Sanford-Burnham Center for Chemical Genomics, 2010).
